From PubChem BioAssay (Tox21)
Values joined by “and” are separate entries in the source; they are usually repeats but may differ in a detail not shown here. Identical values can stand only once. Inconclusive results are not listed. Active and inactive are the calls of the source. Unless noted, calls come from the whole dose curve; as a rule, active = well fitted curve in the direction sought with a large enough effect in the repeat runs; inconclusive = weak or mixed curves; inactive = no such curve, though single readings can be large; an effect the other way counts as inactive or inconclusive.

Columns and labels:
[1] = qHTS assay for small molecule agonists of the p53 signaling pathway (AID 651631; calls by dose curve; note: nearly all actives have a fitted effect of over 15% in size; note: potency is the fitted concentration of half-maximal effect)
Summary of the method: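 p53RE-bla HCT-116 cells; compounds 16 h, 37 °C; LiveBLAzer B/G FRET substrate 2 h RT; fluorescence intensity read-out, qHTS format.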

[2] = qHTS assay for small molecules that induce genotoxicity in human embryonic kidney cells expressing luciferase-tagged ATAD5 - cell viability (AID 651634; calls by dose curve; note: nearly all actives have a fitted effect of over 25% in size)
Summary of the method: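 HEK293T cells expressing luciferase-tagged ATAD5 were exposed to compound or DMSO for 15.5 hr at 37C, 5% CO2. Viability was then read as live-cell protease activity by CellTiter-Fluor fluorescence after 30 min at 37C.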

[3] = qHTS assay for small molecule disruptors of the mitochondrial membrane potential - cell viability (AID 720634; calls by dose curve; note: nearly all actives have a fitted effect of over 20% in size; note: potency is the fitted concentration of half-maximal effect)
Summary of the method: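 HepG2 cells seeded overnight at 37 C, then exposed to compound or DMSO for 1 hr at 37 C, 5% CO2. m-MPI dye added, then CellTiter-Glo for 30 min at room temperature; viability read as ATP luminescence.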

[4] = qHTS assay for small molecule disruptors of the mitochondrial membrane potential (AID 720635); note: potency is the fitted concentration of half-maximal effect
Summary of the method: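 HepG2 cells exposed to compound 1 hr at 37C, then Mito-MPS dye 30 min. Ratio read of aggregate (540/590 nm) versus monomer (490/535 nm) fluorescence.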

[5] = qHTS assay to test for compound auto fluorescence at 590 nm (red) in HepG2 cells (AID 720674)
Summary of the method: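 HepG2 cells, 2,000 per well in MEM with 10% FBS, attached overnight at 37 C, then got 23 nL compound or DMSO. After 1 hr at 37 C, 5% CO2, red fluorescence was read at 540/590 nm against Rose Bengal sodium as reference.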

[6] = qHTS assay to test for compound auto fluorescence at 535 nm (green) in HepG2 cells (AID 720675)
[7] = qHTS assay to test for compound auto fluorescence at 460 nm (blue) in HEK293 cells (AID 720678)
Summary of the method: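 Auto fluorescence in the blue band was quantified as triamterene equivalency. HEK293 cells were seeded at 2,000/well, dosed after a 4-5 hr attachment, and kept overnight at 37C before the 405/460 nm reading.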

[8] = qHTS assay to test for compound auto fluorescence at 590 nm (red) in HEK293 cells (AID 720679)
Summary of the method: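 Autofluorescence equivalency to Rose Bengal sodium, 540/590nm, in HEK293 cells exposed overnight to 23 nL compound per well.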

[9] = qHTS assay to test for compound auto fluorescence at 535 nm (green) in HEK293 cells (AID 720680)
[10] = qHTS assay to test for compound auto fluorescence at 460 nm (blue) in HEK293 cell free culture (AID 720681)
Summary of the method: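 Compounds were added to cell-free DMEM with 10% FBS and fluorescence read directly. The blue channel used 405 nm excitation and 460 nm emission, with triamterene as the reference fluorophore.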

[11] = qHTS assay to test for compound auto fluorescence at 535 nm (green) in HEK293 cell free culture (AID 720682)
Summary of the method: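 Cell-free medium (DMEM, 10% FBS) receives compound or DMSO by pintool. Plate read directly at Ex 485/Em 535 nm. Signal converted to fluorescein equivalency.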

[12] = qHTS assay to test for compound auto fluorescence at 590 nm (red) in HEK293 cell free culture (AID 720683)
Summary of the method: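 Cell-free wells of DMEM with 10% FBS received compound, and intrinsic fluorescence was read at excitation/emission 540/590 nm. Values expressed as equivalence to Rose Bengal sodium.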

[13] = qHTS assay to test for compound auto fluorescence at 590 nm (red) in HepG2 cell free culture (AID 720684)
Summary of the method: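 Compound was pinned into wells holding MEM with 10% FBS and no cells, and red fluorescence was read at Ex/Em 540/590 nm. Signal is expressed as auto fluorescence equivalency relative to Rose Bengal sodium.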

[14] = qHTS assay to test for compound auto fluorescence at 460 nm (blue) in HepG2 cell free culture (AID 720685)
Summary of the method: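 Compound (23 nL) or DMSO pinned into cell-free MEM with 10% FBS; blue fluorescence read at 405/460 nm excitation/emission, expressed as auto-fluorescence equivalency to triamterene.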

[15] = qHTS assay to test for compound auto fluorescence at 535 nm (green) in HepG2 cell free culture (AID 720686)
[16] = qHTS assay to test for compound auto fluorescence at 460 nm (blue) in HepG2 cells (AID 720687)
Summary of the method: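 HepG2 cells in MEM with 10% FBS, attached overnight at 37 C, were exposed to compound or DMSO for 1 hr at 37 C, 5% CO2. Blue fluorescence was read at 405/460 nm, with triamterene as reference fluorophore.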

[17] = molecular target: Glucocorticoid receptor (Homo sapiens) (UniProt P04150); experiment: qHTS assay to identify small molecule agonists of the glucocorticoid receptor (GR) signaling pathway (AID 720691; active = well fitted activation curve with a large enough effect in the signal ratio in the repeat runs, not every such curve was filed as active; the % refers to the signal ratio)
Chain of Glucocorticoid receptor (Homo sapiens) (P04150 whole entry, looked up): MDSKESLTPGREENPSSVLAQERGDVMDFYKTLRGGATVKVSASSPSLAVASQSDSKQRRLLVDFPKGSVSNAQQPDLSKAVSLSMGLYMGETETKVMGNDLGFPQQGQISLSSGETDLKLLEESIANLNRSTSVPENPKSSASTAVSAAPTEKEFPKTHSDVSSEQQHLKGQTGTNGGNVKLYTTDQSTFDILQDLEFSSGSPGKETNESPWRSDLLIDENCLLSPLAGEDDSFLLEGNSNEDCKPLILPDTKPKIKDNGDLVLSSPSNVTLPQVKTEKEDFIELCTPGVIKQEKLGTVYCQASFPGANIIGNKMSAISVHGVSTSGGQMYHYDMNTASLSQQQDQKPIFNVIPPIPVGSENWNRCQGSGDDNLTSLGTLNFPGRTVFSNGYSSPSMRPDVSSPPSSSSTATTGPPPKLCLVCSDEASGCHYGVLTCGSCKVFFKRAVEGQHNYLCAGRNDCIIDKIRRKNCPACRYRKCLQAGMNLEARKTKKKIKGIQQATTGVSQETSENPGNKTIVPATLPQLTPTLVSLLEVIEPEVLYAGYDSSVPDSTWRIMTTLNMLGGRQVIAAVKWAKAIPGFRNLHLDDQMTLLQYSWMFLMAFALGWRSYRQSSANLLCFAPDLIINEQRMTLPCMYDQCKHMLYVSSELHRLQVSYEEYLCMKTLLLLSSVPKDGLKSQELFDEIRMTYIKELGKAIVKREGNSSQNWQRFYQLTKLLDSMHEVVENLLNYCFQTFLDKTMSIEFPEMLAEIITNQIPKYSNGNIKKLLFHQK
Summary of the method: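 GR-bla HeLa cells (beta-lactamase reporter under glucocorticoid response element) were plated 4 h at 37 C/5% CO2, given compounds in DMSO, and incubated 18 h at 37 C. LiveBLAzer B/G FRET substrate was added for 2 h at room temperature, then fluorescence intensity read.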

[18] = molecular target: Glucocorticoid receptor (Homo sapiens) (UniProt P04150); experiment: qHTS assay to identify small molecule antagonists of the glucocorticoid receptor (GR) signaling pathway (AID 720692; active = well fitted inhibition curve with a large enough effect in the signal ratio in the repeat runs, not every such curve was filed as active; the % refers to the signal ratio; note: potency is the fitted concentration of half-maximal effect)
Summary of the method: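 GR-bla HeLa cells (beta-lactamase reporter under glucocorticoid response element) were pre-plated 4 h at 37 C, treated with compounds plus 5 nM dexamethasone (final) for 18 h, then read by LiveBLAzer B/G FRET fluorescence after 2 h.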

[19] = qHTS assay for small molecule agonists of the p53 signaling pathway - cell viability (AID 651633; calls by dose curve; note: nearly all actives have a fitted effect of over 30% in size; note: potency is the fitted concentration of half-maximal effect)
Summary of the method: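 p53RE-bla cells were treated with compound for 16 hours at 37 C. Cytotoxicity was then measured as CellTiter-Glo luminescence after 30 min at room temperature.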

[20] = qHTS assay for small molecules that induce genotoxicity in human embryonic kidney cells expressing luciferase-tagged ATAD5 (AID 651632); note: nearly all actives have a fitted effect of over 15% in size; note: potency is the fitted concentration of half-maximal effect
Summary of the method: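 HEK293T cells carrying a luciferase reporter tagged to ATAD5 were exposed to compound or DMSO vehicle for 16 hr at 37C, 5% CO2. Amplite was added, and after 30 min at room temperature luciferase activity was read as a marker of ATAD5 induction.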

Measured: Potency

c1cc[c]([Hg][c]2ccccc2)cc1
active: [1] 15.4 µM | [4] 15.4 µM | [18] 347 nM
not listed: [19] | [20]
inactive: all other assays above

COC(=O)COc1ccc(Cl)cc1Cl
not listed: [4] | [12] | [16] | [17] | [18] | [20]
inactive: all other assays above

CNCC(=O)c1ccc(O)c(O)c1
not listed: [3] | [4] | [16] | [17] | [20]
inactive: all other assays above

CCOC(=O)CP(=O)(OCC)OCC
not listed: [2] | [4] | [13] | [16] | [17] | [18]
inactive: all other assays above

COc1cccc2c1cc([N+](=O)[O-])c1c(C(=O)O)cc3c(c12)OCO3
active: [1] 2.43 µM
not listed: [2] | [4] | [17] | [18]
inactive: all other assays above

CC(C)(C)NCC(O)c1cc(Cl)c(N)c(Cl)c1 (centres undefined)
active: [1] 1.33 µM
not listed: [4] | [10] | [17] | [18] | [20]
inactive: all other assays above

N#Cc1ccncc1
not listed: [2] | [4] | [11]
inactive: all other assays above

N#CCNCC#N
not listed: [2] | [4] | [10] | [16] | [17] | [18]
inactive: all other assays above

CN1CCN(C(=O)O[C@H]2c3nccnc3C(=O)N2c2ccc(Cl)cn2)CC1
not listed: [2] | [4] | [10] | [11] | [13] | [16] | [17] | [18]
inactive: all other assays above

C[C@H]1CCC[C@H](O)CCCCCc2cc(O)cc(O)c2C(=O)O1
active: [3] 26.6 µM | [18] 21.3 µM and 39.2 µM
not listed: [2] | [4] | [5]
inactive: all other assays above

CC(C)COP(=O)(OCC(C)C)OCC(C)C
not listed: [2] | [4] | [13]
inactive: all other assays above

N#CCBr
not listed: [2] | [3] | [4] | [10] | [12]
inactive: all other assays above

CCCCCCBr
not listed: [3] | [13] | [17] | [18] | [20]
inactive: all other assays above

CCCCOC(=O)c1ccccc1C(=O)O
not listed: [2] | [3] | [4] | [13] | [17] | [18]
inactive: all other assays above

CN/C(=N\[N+](=O)[O-])NCC1CCOC1 (centres undefined)
not listed: [4] | [12] | [20]
inactive: all other assays above

O=C(Nc1ccccc1)c1ccccc1I
not listed: [1] | [4] | [10] | [16] | [17]
inactive: all other assays above

Fc1ccc(C2(Cn3cncn3)OC2c2ccccc2Cl)cc1 (centres undefined)
not listed: [1] | [4] | [11] | [12] | [16] | [17] | [18]
inactive: all other assays above

C=CCC1=C(C)[C@@H](OC(=O)[C@@H]2[C@@H](C=C(C)C)C2(C)C)CC1=O
active: [19] 61.1 µM | [3] 61.1 µM | [4] 15.4 µM | [18] 49000 nM
not listed: [1]
inactive: all other assays above

Cc1ccccc1CO[C@@H]1C[C@@]2(C(C)C)CC[C@]1(C)O2
not listed: [1] | [3] | [4] | [12] | [17] | [18]
inactive: all other assays above

CCOP(=S)(OCC)SCSP(=S)(OCC)OCC
not listed: [1] | [3] | [4]
inactive: all other assays above

COc1cc(C[C@@H](C)N)c(OC)cc1C
not listed: [1] | [11] | [17] | [18]
inactive: all other assays above

O=C(Cc1ccccc1)OCc1ccccc1
not listed: [1] | [4] | [5] | [11]
inactive: all other assays above

CCOP(=S)(OCC)Oc1ncn(-c2ccccc2)n1
not listed: [1] | [4] | [13] | [17] | [18]
inactive: all other assays above

CC(C)CC(N(C)C)C1(c2ccc(Cl)cc2)CCC1 (centres undefined)
not listed: [1] | [4] | [11]
inactive: all other assays above

CC(CCc1ccccc1)NC(C)C(O)c1ccc(O)cc1 (centres undefined)
not listed: [1] | [4] | [12] | [18]
inactive: all other assays above

CCN(CC)CCOC(=O)C(C)(c1ccccc1)c1ccccc1
not listed: [1] | [4] | [17] | [18]
inactive: all other assays above

CCc1cc2c(s1)-n1c(C)nnc1CN=C2c1ccccc1Cl
active: [20] 26.6 µM
not listed: [1] | [4] | [5] | [10] | [12] | [13] | [17] | [18]
inactive: all other assays above

COC(=O)C1=CCCN(C)C1
not listed: [1] | [10]
inactive: all other assays above

CCOP(=S)(OCC)SCSc1ccc(Cl)cc1
not listed: [1] | [4] | [5]
inactive: all other assays above

COC(=O)c1ccccc1S(=O)(=O)NC(=O)N(C)c1nc(C)nc(OC)n1
not listed: [1] | [4]
inactive: all other assays above
